Reference: the supplement of paper PMC10849652
The full data set covers some 8,800 targets. This sample favours those with a hit. About 0.5% of all pairs of compound and target were hits. A number with no mark means an inactive call.

These targets were tested with Cc1cc(Nc2cc(CN3CCOCC3)c3nc(C)c(Cc4ccc(Cl)cc4F)n3n2)n[nH]1 [gandotinib] (assay: log2 fold change, soluble protein after heating vs DMSO (PISA); higher = thermal stabilisation; K562 lysate, 10 uM; active = over 0.2 and 3.5 SD of the protein, either way, in both replicates (recomputed)).
Procedure, shortened: (§1)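 Thermal stability, expressed as log-two fold change relative to solvent controls, is given from duplicates. Crude K562 extract in PBS pH 7.4 with 1 mM MgCl2, at 1 mg/mL protein, was treated with 10 μM compound for 30 min and heated in aliquots for 3 min across 48°C-58°C. After pooling, adjustment to 0.5% NP-40 at 4°C and centrifugation at 21,000xg for 90 min, supernatant protein was measured by TMTpro 16plex LC-MS/MS with channel sums equalised.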

UniProt Q8IYX8, sequence (Q8IYX8 whole entry, looked up): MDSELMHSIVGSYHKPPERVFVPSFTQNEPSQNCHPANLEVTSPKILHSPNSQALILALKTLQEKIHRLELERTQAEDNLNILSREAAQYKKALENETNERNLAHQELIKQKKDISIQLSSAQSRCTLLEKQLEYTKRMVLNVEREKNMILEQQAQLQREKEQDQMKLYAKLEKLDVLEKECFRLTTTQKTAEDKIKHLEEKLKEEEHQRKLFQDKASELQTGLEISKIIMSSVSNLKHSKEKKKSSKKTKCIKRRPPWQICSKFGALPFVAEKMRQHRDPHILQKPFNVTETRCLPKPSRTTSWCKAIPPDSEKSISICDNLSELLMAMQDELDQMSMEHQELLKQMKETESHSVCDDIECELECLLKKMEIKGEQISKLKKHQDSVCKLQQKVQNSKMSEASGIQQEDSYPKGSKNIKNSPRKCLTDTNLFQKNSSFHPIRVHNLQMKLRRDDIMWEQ
UniProt Q15059, sequence (Q15059 whole entry, looked up): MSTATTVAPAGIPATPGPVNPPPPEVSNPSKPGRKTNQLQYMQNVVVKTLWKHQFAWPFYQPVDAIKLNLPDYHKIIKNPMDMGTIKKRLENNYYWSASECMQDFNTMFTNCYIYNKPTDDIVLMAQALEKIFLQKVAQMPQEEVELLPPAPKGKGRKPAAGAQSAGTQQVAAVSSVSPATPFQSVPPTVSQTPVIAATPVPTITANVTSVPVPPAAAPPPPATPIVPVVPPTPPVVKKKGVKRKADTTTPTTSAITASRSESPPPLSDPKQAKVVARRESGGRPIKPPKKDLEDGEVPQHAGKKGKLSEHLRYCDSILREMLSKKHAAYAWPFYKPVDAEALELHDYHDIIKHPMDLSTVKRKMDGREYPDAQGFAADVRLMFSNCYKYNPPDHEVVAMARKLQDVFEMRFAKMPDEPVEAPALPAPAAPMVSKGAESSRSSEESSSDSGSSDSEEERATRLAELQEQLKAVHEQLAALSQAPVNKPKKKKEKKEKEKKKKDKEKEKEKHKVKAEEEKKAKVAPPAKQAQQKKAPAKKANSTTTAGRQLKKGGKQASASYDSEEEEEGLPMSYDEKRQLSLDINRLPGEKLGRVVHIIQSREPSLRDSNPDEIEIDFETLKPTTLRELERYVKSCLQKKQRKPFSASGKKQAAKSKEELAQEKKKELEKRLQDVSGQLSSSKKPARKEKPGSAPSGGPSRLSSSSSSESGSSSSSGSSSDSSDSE
UniProt O76039, sequence (O76039 whole entry, looked up): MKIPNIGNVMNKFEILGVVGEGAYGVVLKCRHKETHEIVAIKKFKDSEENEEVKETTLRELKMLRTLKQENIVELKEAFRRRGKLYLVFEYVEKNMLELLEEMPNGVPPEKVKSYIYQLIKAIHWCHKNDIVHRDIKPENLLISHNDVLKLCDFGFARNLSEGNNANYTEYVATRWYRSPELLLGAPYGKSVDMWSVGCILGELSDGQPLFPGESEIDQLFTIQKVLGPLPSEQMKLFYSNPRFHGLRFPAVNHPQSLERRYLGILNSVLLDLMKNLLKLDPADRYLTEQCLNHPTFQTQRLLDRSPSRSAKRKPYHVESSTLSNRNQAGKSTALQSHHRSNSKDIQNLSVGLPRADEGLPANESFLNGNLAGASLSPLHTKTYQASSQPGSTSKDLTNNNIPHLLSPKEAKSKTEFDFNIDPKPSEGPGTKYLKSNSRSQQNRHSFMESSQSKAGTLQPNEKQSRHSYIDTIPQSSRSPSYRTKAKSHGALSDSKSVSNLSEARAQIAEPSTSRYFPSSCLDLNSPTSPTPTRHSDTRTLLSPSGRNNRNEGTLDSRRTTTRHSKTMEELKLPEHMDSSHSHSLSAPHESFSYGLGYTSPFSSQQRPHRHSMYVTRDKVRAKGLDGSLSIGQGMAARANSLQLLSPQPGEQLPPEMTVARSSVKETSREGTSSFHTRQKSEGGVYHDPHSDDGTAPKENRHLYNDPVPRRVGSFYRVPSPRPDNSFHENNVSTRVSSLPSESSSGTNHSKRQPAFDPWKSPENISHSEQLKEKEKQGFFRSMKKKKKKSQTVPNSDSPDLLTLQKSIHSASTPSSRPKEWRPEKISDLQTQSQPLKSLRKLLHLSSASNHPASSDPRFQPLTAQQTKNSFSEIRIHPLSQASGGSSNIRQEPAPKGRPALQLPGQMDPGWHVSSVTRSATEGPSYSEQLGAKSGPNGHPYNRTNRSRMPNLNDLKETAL
UniProt Q9BYV8, sequence (Q9BYV8 whole entry, looked up): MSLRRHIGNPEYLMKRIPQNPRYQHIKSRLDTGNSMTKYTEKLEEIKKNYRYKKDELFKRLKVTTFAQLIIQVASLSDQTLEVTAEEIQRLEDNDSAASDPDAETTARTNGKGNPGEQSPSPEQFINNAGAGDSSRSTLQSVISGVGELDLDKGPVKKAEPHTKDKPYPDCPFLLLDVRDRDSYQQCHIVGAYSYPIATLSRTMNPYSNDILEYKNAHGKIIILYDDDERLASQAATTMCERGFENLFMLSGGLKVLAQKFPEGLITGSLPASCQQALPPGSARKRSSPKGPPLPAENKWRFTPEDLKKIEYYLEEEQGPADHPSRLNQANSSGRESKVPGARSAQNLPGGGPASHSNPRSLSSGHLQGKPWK
UniProt Q7Z7K6, sequence (Q7Z7K6 whole entry, looked up): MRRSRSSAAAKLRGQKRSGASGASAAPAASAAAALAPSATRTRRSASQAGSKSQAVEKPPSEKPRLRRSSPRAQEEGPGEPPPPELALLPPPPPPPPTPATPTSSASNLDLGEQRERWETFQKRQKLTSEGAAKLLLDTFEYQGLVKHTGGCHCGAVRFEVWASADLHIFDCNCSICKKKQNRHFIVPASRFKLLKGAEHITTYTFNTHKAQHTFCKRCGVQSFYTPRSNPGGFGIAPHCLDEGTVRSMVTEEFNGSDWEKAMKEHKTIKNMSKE
UniProt P30281, sequence (P30281 whole entry, looked up): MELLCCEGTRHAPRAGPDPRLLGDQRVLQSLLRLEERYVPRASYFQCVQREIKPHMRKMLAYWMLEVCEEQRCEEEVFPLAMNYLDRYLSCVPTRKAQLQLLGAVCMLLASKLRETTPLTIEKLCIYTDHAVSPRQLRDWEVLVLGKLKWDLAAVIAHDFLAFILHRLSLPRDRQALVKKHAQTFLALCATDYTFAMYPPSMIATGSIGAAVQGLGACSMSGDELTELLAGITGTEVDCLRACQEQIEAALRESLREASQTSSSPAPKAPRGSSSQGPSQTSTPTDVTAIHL
UniProt Q13554, sequence (Q13554 whole entry, looked up): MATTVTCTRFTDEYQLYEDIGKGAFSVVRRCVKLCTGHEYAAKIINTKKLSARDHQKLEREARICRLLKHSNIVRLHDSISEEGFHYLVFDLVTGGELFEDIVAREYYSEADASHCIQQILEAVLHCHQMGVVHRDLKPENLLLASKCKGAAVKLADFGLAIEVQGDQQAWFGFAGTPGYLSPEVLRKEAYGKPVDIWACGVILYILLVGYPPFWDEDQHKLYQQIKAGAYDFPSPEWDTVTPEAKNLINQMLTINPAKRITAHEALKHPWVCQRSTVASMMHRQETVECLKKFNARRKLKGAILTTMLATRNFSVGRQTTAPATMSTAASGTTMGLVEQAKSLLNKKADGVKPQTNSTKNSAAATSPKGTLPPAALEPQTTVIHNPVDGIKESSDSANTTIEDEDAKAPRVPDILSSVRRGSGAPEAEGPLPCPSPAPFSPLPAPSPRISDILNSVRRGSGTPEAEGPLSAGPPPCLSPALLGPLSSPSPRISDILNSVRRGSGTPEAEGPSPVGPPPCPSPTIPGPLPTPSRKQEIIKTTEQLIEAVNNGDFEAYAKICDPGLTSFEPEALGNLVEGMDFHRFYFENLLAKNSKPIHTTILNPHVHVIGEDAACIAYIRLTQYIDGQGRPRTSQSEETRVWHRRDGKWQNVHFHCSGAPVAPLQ
UniProt Q9BUK0, sequence (Q9BUK0 whole entry, looked up): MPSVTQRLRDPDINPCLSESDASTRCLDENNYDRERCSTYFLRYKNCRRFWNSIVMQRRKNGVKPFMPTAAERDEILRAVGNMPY
UniProt O95260, sequence (O95260 whole entry, looked up): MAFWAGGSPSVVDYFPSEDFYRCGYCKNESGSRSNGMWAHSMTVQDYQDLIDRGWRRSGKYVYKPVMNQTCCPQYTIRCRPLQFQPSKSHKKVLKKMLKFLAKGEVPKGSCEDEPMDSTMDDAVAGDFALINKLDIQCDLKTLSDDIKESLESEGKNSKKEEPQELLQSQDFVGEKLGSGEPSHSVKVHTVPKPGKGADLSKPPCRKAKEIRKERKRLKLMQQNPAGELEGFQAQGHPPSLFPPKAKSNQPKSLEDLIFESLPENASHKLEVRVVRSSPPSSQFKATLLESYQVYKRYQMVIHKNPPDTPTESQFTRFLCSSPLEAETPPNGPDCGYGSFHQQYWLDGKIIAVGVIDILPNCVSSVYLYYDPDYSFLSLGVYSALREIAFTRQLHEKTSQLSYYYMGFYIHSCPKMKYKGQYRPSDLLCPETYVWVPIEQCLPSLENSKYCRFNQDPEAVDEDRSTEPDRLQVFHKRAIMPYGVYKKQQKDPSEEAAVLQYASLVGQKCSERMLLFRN
UniProt P13994, sequence (P13994 whole entry, looked up): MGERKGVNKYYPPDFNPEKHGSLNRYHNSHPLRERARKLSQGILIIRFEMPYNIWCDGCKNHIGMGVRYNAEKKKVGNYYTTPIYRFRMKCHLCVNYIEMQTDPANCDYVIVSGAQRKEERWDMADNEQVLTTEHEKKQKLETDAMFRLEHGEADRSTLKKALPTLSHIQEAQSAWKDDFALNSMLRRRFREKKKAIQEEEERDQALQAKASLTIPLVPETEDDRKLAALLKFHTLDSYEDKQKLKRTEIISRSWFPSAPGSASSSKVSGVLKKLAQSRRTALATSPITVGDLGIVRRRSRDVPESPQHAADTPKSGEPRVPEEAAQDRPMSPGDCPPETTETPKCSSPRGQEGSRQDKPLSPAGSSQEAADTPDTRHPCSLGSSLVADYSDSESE
UniProt P0DMB2, sequence (P0DMB2 whole entry, looked up): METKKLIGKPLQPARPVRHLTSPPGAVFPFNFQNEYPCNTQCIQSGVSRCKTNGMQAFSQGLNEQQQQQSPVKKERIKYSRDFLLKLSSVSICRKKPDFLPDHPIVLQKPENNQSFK

Target | log2 fold change
C3AR1 (UniProt Q16581) | 0.043
CCND3 (UniProt P30281) | -0.022
CDKL5 (UniProt O76039) | 0.537
CDK11A (UniProt Q9UQ88) | 0.122
CDCA8 (UniProt Q53HL2) | -0.031
CAMK2B (UniProt Q13554) | 0.072
CASC1 (UniProt Q6TDU7) | 0.058
CEP128 (UniProt Q6ZU80) | 0.331
CEP57L1 (UniProt Q8IYX8) | -0.022
BAHCC1 (UniProt Q9P281) | 0.006
C6orf120 (UniProt Q7Z4R8) | -0.037
CENPV (UniProt Q7Z7K6) | -0.193
CARHSP1 (UniProt H3BNU9) | -0.329
CEP41 (UniProt Q9BYV8) | 0.003
CDK16 isoform 2 (UniProt Q00536) | 0.533 (active)
CEP295 isoform 3 (UniProt Q9C0D2) | 0.058
ATE1 (UniProt O95260) | -0.019
CHCHD7 isoform 4 (UniProt Q9BUK0) | 0.266
BRD3 (UniProt Q15059) | 0.147
BICRA (UniProt Q9NZM4) | 0.171
C8orf88 (UniProt P0DMB2) | -0.017
CAD (UniProt H7BZB3) | 0.036
BMT2 (UniProt Q1RMZ1) | -0.124

The targets below were run with Cc1cc(Nc2cc(N3CCN(C)CC3)nc(Sc3ccc(NC(=O)C4CC4)cc3)n2)n[nH]1 [tozasertib] in the same assay as above.
Procedure, shortened: as §1

Target | log2 fold change
CCND3 (UniProt P30281) | 0.073
CDKL5 (UniProt O76039) | 0.024
CASP7 isoform 3 (UniProt P55210) | 0.049
CDCA8 (UniProt Q53HL2) | -0.047
ATG4D (UniProt Q86TL0) | 0.099
CAMK2B (UniProt Q13554) | -0.046
CEP128 (UniProt Q6ZU80) | 0.027
BRAF, A0A2R8Y8E0 | 0.035
CEP57L1 (UniProt Q8IYX8) | -0.07
BAHCC1 (UniProt Q9P281) | 0.052
CCP110 (UniProt O43303) | -0.009
CENPV (UniProt Q7Z7K6) | 0.094
CEP41 (UniProt Q9BYV8) | 0.086
ATPSCKMT (UniProt Q6P4H8) | -0.219
CEP295 isoform 3 (UniProt Q9C0D2) | 0.111
CHCHD7 isoform 4 (UniProt Q9BUK0) | -0.077
BRD3 (UniProt Q15059) | 0.048
C16orf70 (UniProt Q9BSU1) | 0.018
CHD4, A0A2R8Y521 | 0.081
CAD (UniProt H7BZB3) | -0.062
CCDC130 (UniProt P13994) | 0.055

The targets below were run with Cc1ccc(-n2nc(C(C)(C)C)cc2NC(=O)Nc2ccc(OCCN3CCOCC3)c3ccccc23)cc1 [doramapimod] in the same assay as above.
Procedure, shortened: as §1

Target | log2 fold change
C3AR1 (UniProt Q16581) | -0.01
CCND3 (UniProt P30281) | 0.101
CDKL5 (UniProt O76039) | -0.057
CASP7 isoform 3 (UniProt P55210) | 0.029
CDK11A (UniProt Q9UQ88) | -0.072
ATG4D (UniProt Q86TL0) | -0.072
CAMK2B (UniProt Q13554) | -0.03
B3GALT6 (UniProt Q96L58) | 0.1
CDAN1 (UniProt H3BPZ6) | 0.059
CDC14A isoform 2 (UniProt Q9UNH5) | 0.108
CEP57L1 (UniProt Q8IYX8) | 0.05
BAHCC1 (UniProt Q9P281) | 0.137
CCP110 (UniProt O43303) | 0.009
CENPV (UniProt Q7Z7K6) | -0.149
CEP41 (UniProt Q9BYV8) | 0.044
ATPSCKMT (UniProt Q6P4H8) | 0.022
CDK16 isoform 2 (UniProt Q00536) | 0.012
CEP295 isoform 3 (UniProt Q9C0D2) | 0.059
ATE1 (UniProt O95260) | 0.043
CHCHD7 isoform 4 (UniProt Q9BUK0) | 0.026
BRD3 (UniProt Q15059) | -0.074
CAPNS1 (UniProt K7ES78) | -0.08
CDC25A (UniProt P30304) | 0.114
BICRA (UniProt Q9NZM4) | 0.014
C8orf88 (UniProt P0DMB2) | -0.004
C16orf70 (UniProt Q9BSU1) | 0.116
CCDC130 (UniProt P13994) | 0.617
